DT40 TDP1 no CPT: qHTS for Inhibitors of human tyrosyl-DNA phosphodiesterase 1 (TDP1): qHTS in cells in absence of CPT | DT40 Tdp1-/- hTDP1 cells, no CPT, ATP luminescence, 48 h | Potency, µM (top dose mostly 46.2 µM), actives largely listed as inhibitors | 420,000 tested, 15% active | AID 686978, 2013; further: nearly all actives have a fitted effect of over 55% in size
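Chicken DT40 Tdp1-/- cells stably complemented with human TDP1 were seeded at 400 cells/well with DMSO in place of 20 nM camptothecin. After compound pinning, cells grew at least 48 hr at 37 °C; viability read by CellTiter-Glo luminescence.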
TDP1 cell CPT: DT40-hTDP1 cell growth loss with CPT; 420,000 tested, 12% active; Potency, µM (series often up to 46.2 µM), actives largely listed as inhibitors; chicken DT40 Tdp1-/-;hTDP1 cells + 20 nM CPT, ATP luminescence, 48 h; further: nearly all actives have a fitted effect of over 55% in size
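Cell growth measured by CellTiter-Glo luminescence after a minimum 48 h, 37 C compound exposure with 20 nM CPT in Tdp1-knockout DT40 cells stably expressing hTDP1, seeded 400/well; qHTS titration format.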
HT1080 IDH1KD tx: kills HT-1080 cells with IDH1 knockdown | Potency, µM (highest dose often 46.1 µM), usual class: cytotoxic | 360,000 tested, 2% active | HT-1080 IDH1 knockdown viability, ATP luminescence, 48 h
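After a 2 h attachment period, IDH1KD HT-1080 cells took pin-transferred compound for 48 h at 37 °C; ATP-based luminescence after 10 min room-temperature reagent incubation reported viability.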
HT1080-NT tox: kills 2HG-producing HT-1080-NT fibrosarcoma cells | Potency, µM (titrated, usually from 46.1 µM), hits mostly cytotoxic | HT-1080-NT fibrosarcoma viability, CellTiter-Glo ATP luminescence, 48 h | 360,000 tested, 1.6% active | AID 686970;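 further: NT is the 2HG producing partner of a matched IDH1 knockdown line; nearly all actives have a fitted effect of over 55% in size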
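Fibrosarcoma NT cells, 750 per well in 5% FBS RPMI, were exposed to compound for 48 hours. Viability: CellTiter-Glo luminescence.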
IL1B secr inh: blocks inflammasome-driven IL-1 beta release; THP-1 LPS/ATP IL-1B secretion, AlphaLISA, 16 h; active compounds read low; activity change, % at 57.5 µM; 360,000 tested, 4.7% active; AID 743279; in the data active means activity change below about -50%; inconclusive means mostly about -30% to -49%
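THP-1 cells pretreated 1 hr with compounds (up to 57.5 uM final), then stimulated with LPS (250 ng/mL final) plus ATP (1.25 mM final); secreted IL-1B measured by AlphaLISA after 16 hr, decreased signal indicating inhibition.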
Of the large screens only hits and unclear results are named; the others gave an inactive call; ! = repeats disagree. This is a sample that favours compounds with a hit; in the whole collection about 19% have one here. Unless noted, the call rests on the fitted dose curve; in most records, active means well fitted curve in the direction sought with a large enough effect; inconclusive means small, poorly fitted or top-dose-only effect, or another doubt; inactive means no such curve, though single readings can be large; an effect the other way counts as inactive or inconclusive.

Cc1c(Cc2ccccc2)sc(NC(=O)C(C)(C)C)c1C(N)=O	DT40 TDP1 no CPT 29.1µM, TDP1 cell CPT 16.4µM
Cc1ccc(NC(=O)c2ccc3c(c2)NC(=O)CS3)nc1	none
CCCN1CCN(CCCNC(=O)c2ccc3c(c2)sc2nc(-c4ccc(OCC)cc4)cn23)CC1	DT40 TDP1 no CPT 2.9µM, TDP1 cell CPT 1.8µM (no result: HT1080 IDH1KD tx, HT1080-NT tox, IL1B secr inh)
COc1ccc(C(=Cc2cc(OC)c(OC)cc2[N+](=O)[O-])C(=O)O)cc1	none
CCOc1ccc(N(CC(=O)Nc2ccc(F)c(F)c2)S(=O)(=O)c2c(C)noc2C)cc1	DT40 TDP1 no CPT inconclusive, TDP1 cell CPT inconclusive
Cc1cc2oc(=O)c(CC(=O)O)c(C)c2c2occ(-c3ccc(F)cc3)c12	none (no result: HT1080 IDH1KD tx, HT1080-NT tox, IL1B secr inh)
CCC(C(=O)NC1CCCC1)N(Cc1ccccc1Cl)C(=O)c1snc(C(N)=O)c1N (stereo unspecified)	DT40 TDP1 no CPT 13µM
Oc1ccccc1C=NNC(=S)NC1CC2C=CC1C2 (stereo unspecified)	DT40 TDP1 no CPT inconclusive, TDP1 cell CPT inconclusive, HT1080 IDH1KD tx inconclusive
CC(C)c1ccc(NC(=S)N2CCN(Cc3ccccc3)CC2)cc1	DT40 TDP1 no CPT 25.9µM, TDP1 cell CPT inconclusive
CN(CC(=O)Nc1cccc(F)c1)C(=O)c1ccc(-c2cccc(C(F)(F)F)c2)o1	DT40 TDP1 no CPT inconclusive, TDP1 cell CPT inconclusive
Cn1c(=O)c2c([nH]c(=O)n2C)n(Cc2ccccc2)c1=O	none
COC(=O)c1cc(NC(=O)c2cccc([N+](=O)[O-])c2C)ccc1Cl	DT40 TDP1 no CPT 16µM, HT1080-NT tox inconclusive
CC(=O)Nc1cccc(-c2ccnc3c2CC(C)(C(=O)NCc2cccs2)O3)c1 (stereo unspecified)	DT40 TDP1 no CPT 4.1µM, TDP1 cell CPT inconclusive, HT1080 IDH1KD tx 1.6µM, HT1080-NT tox inconclusive
O=[N+]([O-])c1cccc(S(=O)(=O)Nc2ccc(-c3ccc(N4CCOCC4)nn3)cc2)c1	DT40 TDP1 no CPT inconclusive
COc1ccc2[nH]c(=O)c(CN(CC3CCCO3)C(=O)Nc3ccc(F)cc3)cc2c1 (stereo unspecified)	DT40 TDP1 no CPT 11.6µM, TDP1 cell CPT 16.4µM
CS(=O)(=O)c1ccc(S(=O)CC(=O)Oc2ccc(Cl)cc2)c([N+](=O)[O-])c1 (stereo unspecified)	DT40 TDP1 no CPT 0.58µM, TDP1 cell CPT 1.2µM, HT1080 IDH1KD tx 18µM, HT1080-NT tox 23µM, IL1B secr inh -99
Cc1ccc(C(=O)Nc2cccc(NC(=O)c3ccc(C)c([N+](=O)[O-])c3)n2)cc1[N+](=O)[O-]	DT40 TDP1 no CPT 16µM, TDP1 cell CPT inconclusive
CC1=C(C(=O)OCc2ccccc2)C(c2ccc(Br)cc2)NC(=O)N1CCCCCC(=O)O (stereo unspecified)	none
Cc1ccnc(NC(=O)c2cccc(NC(=O)c3ccc(Cl)cc3)c2)c1	DT40 TDP1 no CPT 21µM, TDP1 cell CPT inconclusive
CCN(c1ccccc1)S(=O)(=O)c1ccc(OC)c(NC(=O)Cc2ccc(F)cc2)c1	DT40 TDP1 no CPT 18µM, TDP1 cell CPT inconclusive, IL1B secr inh inconclusive
COc1ccc(Oc2ccc(/C=C/C(=O)c3ccc(O)cc3)cc2[N+](=O)[O-])cc1	DT40 TDP1 no CPT 15µM, TDP1 cell CPT inconclusive, HT1080 IDH1KD tx inconclusive, HT1080-NT tox 23µM, IL1B secr inh -100
O=C(Cn1c(=O)nc(-c2ccccc2)c2cc(Cl)ccc21)NCCCc1ccccc1	none (no result: HT1080 IDH1KD tx, HT1080-NT tox, IL1B secr inh)
CCOC(=O)c1sc2nc(CC(=O)OC)nc(NCc3ccco3)c2c1C	DT40 TDP1 no CPT inconclusive, TDP1 cell CPT inconclusive
COc1cc(OC)cc(C2=Cc3ccc(OC)cc3C(CC(C)=O)N2c2ccc(-c3cncnc3)cc2)c1 (stereo unspecified)	DT40 TDP1 no CPT inconclusive, TDP1 cell CPT 8.2µM
Cc1cccc(Cn2c(=O)n(Cc3ccc4c(c3)OCO4)c(=O)c3oc4ccccc4c32)c1	none (no result: HT1080 IDH1KD tx, HT1080-NT tox, IL1B secr inh)
CCOc1ccc(CN(CCO)CCO)cc1[N+](=O)[O-]	none
CN1/C(=C/C2CC(=O)N(c3ccc([N+](=O)[O-])cc3)C2=O)C(C)(C)c2ccccc21 (stereo unspecified)	none
COc1ccc(N2CCN(C(=O)C3CCC(Cn4c(=S)[nH]c5ccccc5c4=O)CC3)CC2)cc1 (stereo unspecified)	DT40 TDP1 no CPT 23µM, TDP1 cell CPT 15µM
Cc1cc(C)cc(NC(=O)c2ccc(S(=O)(=O)C(F)F)cc2)c1	DT40 TDP1 no CPT inconclusive, IL1B secr inh -87
O=c1c(Cl)c(NCc2ccc(F)cc2)cnn1C12CC3CC(CC(C3)C1)C2	DT40 TDP1 no CPT 16µM, TDP1 cell CPT 16µM
Cc1ccc(-c2nc3ccc(Br)cn3c2CC(C)(C)C)cc1	DT40 TDP1 no CPT 12µM, TDP1 cell CPT inconclusive
Nc1[nH]c(C(=O)c2ccccc2)c(-c2ccccc2Br)c1C(=O)NCCc1c[nH]c2ccccc12	DT40 TDP1 no CPT 21µM, TDP1 cell CPT 16µM, HT1080 IDH1KD tx inconclusive, HT1080-NT tox inconclusive, IL1B secr inh inconclusive
CCCCCCc1cc2cc(-c3nnc(-c4ccccc4OC)o3)c(=O)oc2cc1O	DT40 TDP1 no CPT 16µM, TDP1 cell CPT inconclusive, HT1080 IDH1KD tx inconclusive, HT1080-NT tox inconclusive
CCCCCC(=O)N1C[C@@H](n2cc(-c3ccc(F)cc3)nn2)[C@H](O)C[C@@H]1c1ccc(Cl)cc1	DT40 TDP1 no CPT 11.6µM, TDP1 cell CPT 14.6µM, HT1080 IDH1KD tx 16.4µM, HT1080-NT tox inconclusive, IL1B secr inh -55.9
COCCc1nn2c(=O)cc(COC(=O)COc3ccccc3C)nc2s1	none (no result: HT1080 IDH1KD tx, HT1080-NT tox, IL1B secr inh)
CCCCCC(=O)N1C[C@@H](O)[C@H](n2cc(COC(=O)c3ccccc3)nn2)C[C@@H]1c1ccc(OC)cc1	none
O=C(Cc1ccccc1)c1c[nH]c(C(=O)C(Cl)(Cl)Cl)c1	DT40 TDP1 no CPT 6.5µM, TDP1 cell CPT 2.9µM
S=C(Nc1cc(Cl)cc(Cl)c1)NC1CCN(Cc2ccccc2)CC1	DT40 TDP1 no CPT 6.51µM, TDP1 cell CPT 8.2µM, HT1080 IDH1KD tx inconclusive, HT1080-NT tox 16.4µM, IL1B secr inh -65.6
O=C(CSCc1ccc(Cl)cc1)Nc1ccc(S(=O)(=O)N2CCCCCC2)cc1	DT40 TDP1 no CPT inconclusive, TDP1 cell CPT inconclusive
Cc1cc(C(=O)NNC(=O)c2ccc(F)cc2)c(C)s1	none
CNC(=O)c1cnc2sc(N3CCCCCC3)nn2c1=O	none (no result: HT1080 IDH1KD tx, HT1080-NT tox, IL1B secr inh)
CC1=CC(=O)C=C(C)C1=NOC(=O)/C=C\c1ccccc1	TDP1 cell CPT 16.4µM
COc1ccc2c(c1)c1c(c(=O)n(-c3ccccc3C)c(=O)n1CC(N)=O)n2C	DT40 TDP1 no CPT inconclusive (no result: HT1080 IDH1KD tx, HT1080-NT tox, IL1B secr inh)
Cc1noc(C)c1COc1ccccc1C(=O)NC(C)c1ccc(F)cc1 (stereo unspecified)	TDP1 cell CPT inconclusive

Bioassay records (PubChem)
